In PubChem BioAssay (NCI):
About 83,000 compounds went through this panel and 20% of them were active in at least one assay; those are over-represented in the sample as a whole.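 The test compound was applied at a single concentration to cells in 96-well plates for 48 hours, and percent growth was recorded.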 Unmarked numbers belong to inactive results. Active and inactive are the calls of the source. How the source made its calls: active means growth percent below 10; inactive means the rest.

Each compound was assayed on MDA-MB-468 breast (assay: NCI-60 one-dose screen, 48 h (100 = growth as untreated, 0 = no growth, -100 = all killed)). Details: 10 µM unless noted.

Row | Structure (SMILES) | growth
1 | CC(=O)C(C(C)=O)C(c1ccccc1)C(C(C)=O)C(C)=O | 98.6%
2 | Cc1ccc(-n2nc3c(c(C#N)c2=O)CC(c2ccccc2[N+](=O)[O-])C([N+](=O)[O-])=C3O)cc1 (stereo not given) | 94%
3 | COc1cc(NC(C)CCCN)c2nc(C)ccc2c1Oc1ccc(F)cc1 (stereo not given) | 57.3%
4 | Cc1cc(Nc2cccc(C(F)(F)F)c2)n2c(nc3ccccc32)c1C#N | -4.87% (active)
5 | CCN1CCN(c2nc(NCCNc3ccnc4cc(Cl)ccc34)c3ccccc3n2)CC1 | -28.8% (active)
6 | CCCCCCCCCCCCCC[n+]1ccc(C)cc1 | -29.9% (active)
7 | Cc1cc2nc3c4cc(O)ccc4n(CCN(C)C)c3nc2cc1C | -38.4% (active)
8 | CCCOC(=O)C1c2cc3c(cc2CC(C)C1C(=O)OCCC)OCO3 (stereo not given) | 102%
9 | O=S(=O)(NCCNc1cc(-c2cn(-c3ccccc3)nc2-c2ccccc2)ccn1)c1cccc2ccccc12 | 36.6%
10 | CCCNC(=O)Oc1ccc(/C(=C(/C)Cc2ccc(OC)cc2)c2ccc(OCCCN(C)C)cc2)cc1 | 73.6%
11 | COc1ccc2c(c1)c(-c1nn3cc(-c4cccs4)nc3s1)cn2C | 71.5%
12 | CC(C)(C)c1cc(C(C)(C)c2ccccc2)cc(Cc2cc(C(C)(C)c3ccccc3)cc(C(C)(C)C)c2O)c1O | 95.2%
13 | O=c1c2ccccc2n(CC(O)CN2CCCC2)c2c(Br)cccc12 (stereo not given) | 97.1%
14 | CC1(C)NCCC[C@]2(C)[C@H]3CC[C@H]4[C@H]5[C@H](C(=O)/C=C/c6cccnc6)CCC[C@]5(CO)CC[C@@]4(C)[C@]3(C)CC[C@@H]12 | -12.6% (active)
15 | COc1ccc(-c2nnc(COc3ccc(NC(=O)Nc4ccccc4)cc3F)o2)cc1 | 86.9%
16 | CS(=O)(=O)c1ccc(-n2cc(/C=N/O)c(-c3ccccc3)n2)cc1 | 35%
17 | CCC(C)(O)Cc1ccc(Cl)cc1 (stereo not given) | 101%
18 | Cc1cc(NC(=O)c2ccc(C)c(Nc3nccc(-c4cccnc4)n3)c2)cc(-n2cnc(C)c2)c1 | -18.1% (active)
19 | CN(C)CC(O)c1ccc(/C=C/c2ccc(Cl)cc2)cc1 (stereo not given) | -84.4% (active)
20 | CCN(CC)c1ccc(/C=N/NC(=O)Cc2ccc(Nc3ccnc(C(F)(F)F)c3)cc2)c(O)c1 | 26.1%

Row | Structure (SMILES) | growth
21 | O=C(N/N=C/c1ccccc1O)c1ccncc1 | 61%
22 | CCCCNC(=O)c1ccc2c(c1)nc(-c1ccccc1)n2C1CCCCC1 | 123%
23 | COc1ccc(-c2nc(SCC(C)C)nc(Nc3ccc([N+](=O)[O-])cc3)c2C#N)cc1 | 93.4%
24 | CC[n+]1c(C)ccc2cc(C)ccc21 | 58.1%
25 | CCOC(=O)c1c(NC(=O)c2ccc(C(C)(C)C)cc2)sc2cc(OCCN3CCCCC3)ccc12 | 85.8%
26 | O=C1c2ccccc2C(=O)c2c(N=Nc3[nH]c(=S)[nH]c3O)cccc21 | -4.9% (active)
27 | O=C1C(Nc2ccc(Br)cc2)=C(I)C(=O)c2ncccc21 | -81.4% (active)
28 | COc1cc(C(=O)/C=C/c2c(-c3ccc(F)cc3)nc3sccn23)cc(OC)c1OC | 12.8%
29 | Cc1ccc(CC(=O)O)c(C)c1 | 112%
30 | COc1ccc(-c2cc(-c3ccc(OC)cc3)nc(NCCCNc3ccnc4cc(Cl)ccc34)n2)cc1 | 74.8%
31 | COc1ccc(C(=O)/C=C/c2c(Cl)c3c(c(OC)c2Cl)OCC(=O)N3)cc1 | 12.4%
32 | O=C(Oc1c(Cl)c(Cl)c(Cl)c(Cl)c1Cl)C1CCCN1C(=O)OCc1ccccc1 (stereo not given) | 11.9%
33 | CC1(C)C2CC1C1(/C=N\Nc3ccccc3)C(C2)C(C#N)(C#N)C1(C#N)C#N (stereo not given) | 94.8%
34 | CCCN1CCN(c2ccc3nc(-c4ccc5nc(-c6ccc(C(F)(F)F)cc6)[nH]c5c4)[nH]c3c2)CC1 | -63.6% (active)
35 | CCC#CC[C@H]1C/C=C2/C(=O)C=C[C@@H]2C/C=C\CCCC(=O)O1 | -3.46% (active)
36 | CC1CCC2(OC1)OC1CC3C4CC=C5CC(O)CCC5(C)C4CCC3(C)C1C2C (stereo not given) | 89.4%
37 | COc1c(Cl)cc(Cl)cc1Cl | 110%
38 | COc1ccc(NC(=O)c2cccc(C3CCc4c(cc(OC)c(OC)c4OC)O3)c2)cc1 (stereo not given) | 22%
39 | COc1cc(/C=C/C(=O)c2cccs2)ccc1OCc1ccc(Cl)nc1 | 57.6%
40 | CCCCCCC(C)(O)c1ccccc1 (stereo not given) | 117%
